aSyn UTR act = Activators working through SNCA 5'UTR binding (MLPCN) | alpha-synuclein 5'UTR reporter, activators screen | activity score, % (tested at 7.5 µM), hits read low | actives 7.1% (n = 300,000) | AID 1814; in the data active = activity score below about -60%
* hit, by the source's call. Many of the other results were omitted from the sample, so hits are more common in it than they were.

Screening O=C(CSc1nnc(-c2ccco2)o1)c1ccc[nH]1 returned aSyn UTR act -158*.
O=C(O)c1ccccc1C(=O)Nc1ccccc1NC(=O)c1ccccc1C(=O)O was read as aSyn UTR act -126*.
Cc1ccc2sc3ccc(NC(=O)c4ccccc4Cl)cc3c(=O)c2c1 was read as aSyn UTR act -109*.
Screening COc1ccccc1NC(=O)Nc1ccc2c(c1)nnn2C returned aSyn UTR act -96*.
COc1ccccc1C(=O)NNC(=S)NC(=O)c1sc2ccccc2c1Cl was read as aSyn UTR act -138*.
Screening O=C1/C(=C/c2ccccc2[N+](=O)[O-])COc2ccccc21 returned aSyn UTR act -114*.
CN(C)c1ccc(-c2ccccc2)nn1 was read as aSyn UTR act -148*.
O=C(Nc1ccc2oc(-c3ccccc3Cl)nc2c1)c1ncn[nH]1 was read as aSyn UTR act -153*.
`Cc1ccc(NC(=O)CCC(=O)c2cccs2)c(Br)c1` gave aSyn UTR act -79*.
For c1ccc(N2CCN(c3ncccn3)CC2)cc1 the results were aSyn UTR act -68*.
`O=C(NCCc1ccccn1)c1ccc2nc(Cc3ccccc3F)oc2c1` gave aSyn UTR act -111*.
For C/C(=N\Nc1cccc2cccnc12)c1ccc[nH]1 the results were aSyn UTR act -123*.
O=c1c(-c2cnn(-c3ccccc3)c2)coc2cc(O)ccc12 was read as aSyn UTR act -156*.
Screening O=C(NCC1CCCO1)c1cc(-c2ccccc2)on1 (centres undefined) returned aSyn UTR act -362*.
Oc1ccc(C=Nc2ccccc2-c2nc3ccccc3[nH]2)c(O)c1 was read as aSyn UTR act -125*.
Screening CCOC(=O)c1oc2ccc(CNCCO)c(Cl)c2c1C returned aSyn UTR act -63*.
Screening COc1ccc2cc(CCNC(=O)c3ccco3)c(=O)[nH]c2c1 returned aSyn UTR act -117*.
COc1ccc(-c2cc(C(=O)NC3CCCC3)no2)cc1 was read as aSyn UTR act -121*.
`Cc1[nH]n(C2=NCCS2)c(=O)c1N=Nc1cccc(C(F)(F)F)c1` gave aSyn UTR act 67.
For N=c1n(N)c2ccccc2n1CC(=O)c1ccc(Br)cc1 the results were aSyn UTR act -109*.
CC(NC(=O)Cn1ncc(Cl)c(Cl)c1=O)C12CC3CC(CC(C3)C1)C2 (centres undefined) was read as aSyn UTR act 88.
For O=C(Nc1ccon1)c1ccc2c(c1)OCO2 the results were aSyn UTR act -76*.
`O=C(N/N=C/c1ccc2c(c1)OCO2)c1ccc2c(c1)OCCO2` gave aSyn UTR act -136*.
`CC(=NC1CCCCC1)C1=C(O)c2ccccc2C1=O` gave aSyn UTR act -121*.
CN(C)c1cccc(C(=O)Nc2cccc(F)c2)c1 was read as aSyn UTR act -175*.
COc1cc(C=O)ccc1OCCOc1ccccc1[N+](=O)[O-] was read as aSyn UTR act -103*.
`CC(=O)NNc1ncnc2c1cnn2-c1ccc(C)c(Cl)c1` gave aSyn UTR act -69*.
O=C(O)c1ccc(N/N=C/c2ccc(-c3ccccc3Cl)o2)cc1 was read as aSyn UTR act -65*.
Screening Cc1cccc(C2NC(=O)c3c(sc(C)c3C)N2)c1O (centres undefined) returned aSyn UTR act -87*.
For FCCCOc1ccc(/C=N/OCc2c(Cl)cccc2Cl)cc1 the results were aSyn UTR act -94*.
Screening COC(=O)C1=C(Nc2ccccc2NC(=O)c2ccccc2C(=O)O)CSC1 returned aSyn UTR act -167*.
For CCS(=O)(=O)N1CCC(c2nc(-c3ccc(C)cc3)no2)CC1 the results were aSyn UTR act -78*.
`CCOC(=O)c1sc(/N=C/c2c(O)ccc3ccccc23)cc1C` gave aSyn UTR act -73*.
Screening Cc1ccc2nc(-c3ccccn3)c(NC3CCCC3)n2c1 returned aSyn UTR act -165*.
For CC(C)(C)C(=O)/C(=C\c1cccc([N+](=O)[O-])c1)n1cncn1 the results were aSyn UTR act -129*.
For O=C(Nc1ccc2[nH]ncc2c1)c1ccccc1 the results were aSyn UTR act -81*.
`CC1CC1C(=O)OCC(=O)NC(=O)NC12CC3CC(CC(C3)C1)C2` (centres undefined) gave aSyn UTR act -118*.
Screening O=C(Nc1ccccc1F)c1cc2nc(C(F)F)cc(C(F)F)n2n1 returned aSyn UTR act -71*.
Screening C(#Cc1ccc2c(c1)COc1c3ccccc3nn1-2)c1ccccc1 returned aSyn UTR act -208*.
Cc1ccc(-c2cc3nc(C)cc(C)n3n2)cc1 was read as aSyn UTR act -109*.
Cc1ccccc1C1=NC(c2ccc(F)cc2F)ON1 (centres undefined) was read as aSyn UTR act -90*.
For COc1ccccc1Nc1ncnc2c1c(C)c(C)n2CCO the results were aSyn UTR act -103*.
Screening Cc1ccc(Sc2ncccc2COC(=O)NC(C)C)cc1 returned aSyn UTR act -89*.
`NC(=O)c1cc(-c2csc(-c3cccnc3)n2)ccc1O` gave aSyn UTR act -102*.

Screening data deposited in PubChem by Broad Institute.
